Source: PubChem (National Center for Advancing Translational Sciences (NCATS))
WRN helicase inh – inhibitors of human WRN helicase; Q14191; 360,000 tested, 0.46% active; WRN helicase unwinding, fluorescent forked duplex, kinetic; Potency, µM (highest dose often 114 µM), without a hit: at the highest dose activity change, negative = inhibition, actives largely listed as inhibitors; also: % is scaled to controls: 0 for no effect and ±100 for the full control effect; nearly all actives have a fitted effect of over 55% in size
Target sequence (Q14191 whole entry, looked up): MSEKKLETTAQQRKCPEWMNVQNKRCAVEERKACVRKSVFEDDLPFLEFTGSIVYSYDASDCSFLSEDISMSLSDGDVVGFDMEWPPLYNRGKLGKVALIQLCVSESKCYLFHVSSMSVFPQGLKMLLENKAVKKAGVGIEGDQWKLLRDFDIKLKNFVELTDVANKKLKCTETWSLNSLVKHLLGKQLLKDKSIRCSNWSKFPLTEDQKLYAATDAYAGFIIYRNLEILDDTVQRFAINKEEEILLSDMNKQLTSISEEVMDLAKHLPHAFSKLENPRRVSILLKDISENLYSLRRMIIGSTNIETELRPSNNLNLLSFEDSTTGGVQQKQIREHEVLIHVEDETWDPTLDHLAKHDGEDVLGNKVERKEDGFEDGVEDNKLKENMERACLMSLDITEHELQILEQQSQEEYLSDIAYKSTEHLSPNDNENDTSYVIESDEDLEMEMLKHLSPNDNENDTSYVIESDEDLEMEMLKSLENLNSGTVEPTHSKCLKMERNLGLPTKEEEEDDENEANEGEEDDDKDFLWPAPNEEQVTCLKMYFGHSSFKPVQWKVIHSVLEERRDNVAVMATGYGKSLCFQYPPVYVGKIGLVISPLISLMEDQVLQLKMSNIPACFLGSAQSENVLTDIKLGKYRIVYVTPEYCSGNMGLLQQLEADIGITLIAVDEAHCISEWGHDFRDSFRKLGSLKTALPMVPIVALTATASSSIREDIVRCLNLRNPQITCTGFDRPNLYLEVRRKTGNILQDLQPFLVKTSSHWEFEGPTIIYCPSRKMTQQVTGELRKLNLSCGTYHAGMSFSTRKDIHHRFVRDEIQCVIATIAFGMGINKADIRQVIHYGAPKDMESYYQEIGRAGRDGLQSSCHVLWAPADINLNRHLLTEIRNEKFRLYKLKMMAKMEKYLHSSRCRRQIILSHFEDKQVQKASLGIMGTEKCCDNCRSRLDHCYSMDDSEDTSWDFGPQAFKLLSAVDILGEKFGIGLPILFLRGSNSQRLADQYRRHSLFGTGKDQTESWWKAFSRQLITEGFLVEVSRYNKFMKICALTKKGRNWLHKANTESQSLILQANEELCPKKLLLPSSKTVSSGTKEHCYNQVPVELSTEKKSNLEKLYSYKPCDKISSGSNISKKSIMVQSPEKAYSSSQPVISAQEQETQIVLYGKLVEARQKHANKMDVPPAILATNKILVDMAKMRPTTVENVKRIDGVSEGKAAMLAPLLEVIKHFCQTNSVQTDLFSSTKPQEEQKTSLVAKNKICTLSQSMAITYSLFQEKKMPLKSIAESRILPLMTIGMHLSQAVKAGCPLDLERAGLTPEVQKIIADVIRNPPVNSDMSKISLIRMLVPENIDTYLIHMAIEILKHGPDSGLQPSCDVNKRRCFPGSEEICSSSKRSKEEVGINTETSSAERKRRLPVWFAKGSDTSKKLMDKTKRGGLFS
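Kinetic fluorescence helicase assay: unwinding of a quenched forked DNA duplex (100 nM final) with 2 mM ATP final raises red fluorescence (525/598 nm). Compounds sat 15 min at room temperature with 20 nM WRN beforehand.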
Pol beta inh – blocks human DNA polymerase beta activity. Pol beta primer extension/strand displacement, fluorescence kinetic. 340,000 tested, 1.3% active. AID 485314. P06746. Potency, µM (titrated, usually from 114 µM), without a hit: top-dose activity change, negative = inhibition, actives largely listed as inhibitors; also: % is scaled to controls: 0 for no effect and ±100 for the full control effect
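Curves were derived by four-parameter Hill fits of normalized qHTS data. The kinetic fluorescent primer-extension read was taken at 0 and 10 min after 50 nM substrate, following a 15 min room-temperature preincubation of 10 nM enzyme with compounds.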
L3MBTL1 inh – inhibitors of human L3MBTL1. AlphaScreen L3MBTL1–H3K9me1 peptide binding. Potency, µM (top dose mostly 57.1 µM), for inactives: at the top dose activity, negative = inhibition, actives largely listed as inhibitors. 230,000 tested, 0.66% active. Q9Y468; also: % is scaled to controls: 0 for no effect and ±100 for the full control effect; nearly all actives have a fitted effect of over 60% in size
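L3MBTL1 (50 nM) pre-complexed 30 min with biotinylated H3(1-15)K9me1 peptide (75 nM), then compounds added for 30 min at room temperature; AlphaScreen streptavidin donor/nickel chelate acceptor beads (10 ug/mL final) read after 30 min dark incubation.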
Pol iota inh – inhibitors of human DNA polymerase iota. Pol iota fluorescent replication assay, 10 min. Potency, µM (series often up to 115 µM), for the others: top-dose activity, negative = inhibition, hits mostly inhibitors. 390,000 tested, 1% active
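Fluorescent replication assay read twice, at 0 min and 10 min after adding 50 nM (final) substrate. Enzyme (10 nM) and compounds were first incubated 15 min at room temperature; enzyme-free buffer wells were negative controls.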
Pol eta inh – inhibitors of human DNA polymerase eta; Q9Y253; Potency, µM (doses to about 114 µM), without a hit: at the top dose activity change, negative = inhibition, usual class: inhibitors; recombinant Pol eta, fluorescent DNA replication assay; 390,000 tested, 1.2% active; also: % is scaled to controls: 0 for no effect and ±100 for the full control effect
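Pol eta at 10 nM preincubated with compounds 15 min at room temperature; reaction started with fluorescent substrate (50 nM final) and read kinetically at 0 and 10 min.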
Pol kappa inh – blocks human DNA polymerase kappa activity; Q9UBT6; Potency, µM (top dose mostly 107 µM), without a hit: at the top dose activity, negative = inhibition, most hits filed as inhibitors; purified Pol kappa, fluorescent DNA synthesis assay, 10 min; AID 588579; 400,000 tested, 0.53% active; also: % is scaled to controls: 0 for no effect and ±100 for the full control effect
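10 nM Pol kappa preincubated 15 min at room temperature with compounds, then reaction started with substrate at 50 nM final. Fluorescence read kinetically at 0 and 10 min; buffer-only wells served as negative control.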
An asterisk follows results filed as active; ? = inconclusive; · = no result shown; [ ] = remark or other dose. The list is not random: actives were taken first. Their share in the collection is about 2.5%. Calls follow the shape of the dose curve; as a rule, active = well fitted curve in the direction sought with a large enough effect; inconclusive = small, poorly fitted or top-dose-only effect, or another doubt; inactive = no such curve, though single readings can be large; an effect the other way counts as inactive or inconclusive. Potency is read from the fitted curve at half-maximal effect.

SMILES | WRN helicase inh | Pol beta inh | L3MBTL1 inh | Pol iota inh | Pol eta inh | Pol kappa inh
COc1ccc(CCC(=O)NC2CC(=O)N(c3ccc(C)cc3)C2)cc1 (stereo not given) | · | 18% | · | 13% | -14% | -4%[60.1 µM]
Cc1cc(OC(=O)c2cc(F)c(F)cc2Cl)nc(C)n1 | 0% | 23% | 6% | 6% | -14% | -2%
CCc1ccccc1-n1c(N)c(C(=O)OC)c2nc3ccccc3nc21 | · | 26% | · | 23% | -5% | -7%
CC(=O)c1c(C)oc2c(Br)cc(NS(=O)(=O)c3ccc(Br)cc3)cc12 | · | ? | · | 79µM* | -25% | -3%[60.1 µM]
Cc1ccc(C(C2=C(O)CC(C)(C)CC2=O)C2C(=O)CC(C)(C)CC2=O)s1 (stereo not given) | 56µM* | 2% | 2% | -17% | 4% | -13%
CC(=O)OC1COC(n2ccc3ccccc32)C(OC(C)=O)C1OC(C)=O (stereo not given) | -2% | 16% | -3% | 14% | 14% | -6%
Cc1ccc(S(=O)(=O)NCCSCc2ccco2)cc1 | -2% | -10% | -11% | -8% | -5% | -5%
Cc1nc(Nc2cnc(/C=C/c3cc(C(=O)Nc4cccc(C(F)(F)F)c4)ccc3C)cn2)cc(N2CCNCC2)n1 | ? | 40µM* | -3% | -6% | 40µM* | -5%
COc1ccc(Cn2c(SC)nc3ccccc32)cc1[N+](=O)[O-] | -2% | 11% | 2% | 25% | -12% | 9%
Cc1oc2c(cc(NS(=O)(=O)c3ccc(Cl)cc3)c3ccccc32)c1C(=O)O | -21% | 20% | · | 46% | 50µM* | -41%
O=c1[nH]c(CN2CCc3ccccc32)nc2scc(-c3cccs3)c12 | -17% | 40µM* | -43% | -8% | -4% | -19%
CCN(CC)S(=O)(=O)c1ccc(NC(=O)c2ccc(N3CCCC3=O)cc2)cc1 | -10% | · | -3% | 86% | -18% | -6%
Cc1cc(C(=O)COC(=O)c2ccc(NC(=O)CC#N)cc2)c(C)n1CCc1ccc(F)cc1 | -12% | · | -15% | -14% | -27% | -21%
c1coc(-c2nc3cc4ccccc4cc3nc2-c2ccco2)c1 | · | · | · | 8.9µM* | · | 40µM*
COc1ccc(N2CCN(C(CNC(=O)C(=O)NCc3ccc(C)cc3)c3cccnc3)CC2)cc1 (stereo not given) | · | 9% | · | 17% | -8% | 4%
Cn1cnnc1Sc1ccc(/C=C/C(=O)c2ccc(O)cc2)cc1[N+](=O)[O-] | -18%[57.1 µM] | 39% | 5% | ? | 50µM* | -10%
Cc1ccc(NC(=O)Cn2c(-c3nonc3N)nc3ccccc32)cc1C | · | 5% | · | 2% | -15% | -13%
Cc1nn(CC(=O)NCCc2ccco2)c(=O)c2nn(-c3ccccc3)c(C)c12 | -3%[11.6 µM] | 89µM* | · | 22µM* | 32µM* | -44%
O=C(CSc1nc2ccccc2n1CCc1ccccc1)N1CCOCC1 | -8% | 1%[57.1 µM] | -12% | 0% | -20% | -14%
Cc1csc(NC(=O)CSc2nc3[nH]c(=O)cc(O)c3s2)n1 | -5% | · | · | 8% | 28µM* | -14%
CC(=O)Nc1ccc(S(=O)(=O)Nc2nc3ccccc3nc2Nc2ccc(O)c(C(=O)O)c2)cc1 | -12%[11.6 µM] | 15% | · | 20µM* | -9% | 79µM*
O=C(COc1ccccc1[N+](=O)[O-])N/N=C/C=C/c1ccco1 | -6% | ? | -30% | ? | ? | -36%
CCC(=O)NC(c1cccs1)c1ccc2cccnc2c1O (stereo not given) | 13% | 25% | 18µM* | 29% | -15% | 10%
CCCCC(C(=O)NC1CCCC1)N(C(=O)c1snc(C(N)=O)c1N)c1ccc(OCC)cc1 (stereo not given) | -2% | 23% | · | 96% | -6% | -7%
C=CCOc1ccc(/C=C\c2nc(O)c([N+](=O)[O-])c(=O)[nH]2)cc1OC | -17% | 0% | -2% | 50µM* | 25µM* | ?
CN(C)C(CN=C1NS(=O)(=O)c2ccccc21)c1ccco1 (stereo not given) | -3% | ? | -10% | 79µM* | -20% | -31%
O=C(Nc1ccccc1)Nc1ccc(NC(=O)c2ccccc2O)cc1 | -1%[57.1 µM] | 32µM* | · | -27% | 3% | -10%
COc1cc(CNc2ncnc3c2ncn3[C@H]2CN(Cc3ccc(-c4ccccc4)cc3)C[C@@H](CO)O2)cc(OC)c1OC | -4% | · | · | · | · | ·
